Screening data (PubChem)
Many of the other results were omitted from the sample, so hits are more common in it than they were.
Tg IFNy HTS: T. gondii growth inhibition under IFN-gamma | activity change, negative = inhibition, % (no concentration beside the values) | AID 1259416 | 69,000 compounds, 3.8% hits | Toxoplasma gondii growth in IFN-gamma-treated host cells; hits give low values; in the data active means activity change below about -70%, passing the limit was not always enough;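 further: host cells are HeLa cells infected with Toxoplasma gondii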
* = called active by the depositor; i = inactive; ! = not confirmed by another sample.

SMILES	Tg IFNy HTS
Clc1ccc(COC(Cn2ccnc2)c2ccc(Cl)cc2Cl)cc1 (stereo unspecified)	-75*!
CC(C)OCCCNC1CCN(C)CC1	9
c1cnc(N2CCCC3(CCCN3Cc3cccnc3)C2)nc1 (stereo unspecified)	0
Fc1ccc(C(OCCN2CCCC2)c2ccc(Br)cc2)cc1 (stereo unspecified)	-62
Cc1nc(SCC(=O)N2C[C@@H](c3ccccc3)[C@@H]3[C@H]2C2CCN3CC2)n[nH]1	1
CC(C)CN1CCC2(COCc3cnc(N(C)C)nc32)C1 (stereo unspecified)	6
COc1nc2ccccc2cc1C1NCCc2nc(N)sc21 (stereo unspecified)	2
Cc1noc(C)c1CN1CC[C@H]2CN(C(=O)CC(C)C)C[C@@H]2C1	132
CO[C@H]1CCN(Cc2cc(C)on2)[C@H]2CN(CC3CC3)C[C@@H]12	-4
COC(=O)CN1CN(c2ccccc2)C2(CCN(Cc3ccc4ccccc4c3)CC2)C1=O	-8
c1nc(N2CCOCC2)nc2c1COCC21CCN(CC2CC2)C1 (stereo unspecified)	-7
O=C(NCc1ccccn1)c1cc2cccnc2n(Cc2ccccc2F)c1=O	44
Cc1cccc(CN2CCCC3(CCN(CC4CC4)CC3)C2)n1	-1
Cc1nc([C@H]2C[C@@H]3CCN(Cc4cccnc4)C[C@@H]3O2)n[nH]1	252
CO[C@H]1CCC(O[C@H]2CC([C@]3(C)CC[C@]4(C[C@H](O)[C@@H](C)[C@@H]([C@@H](C)/C=C(\C)C(=O)[C@H](C)C[C@H](C)C(=O)O)O4)O3)O[C@]3(O[C@@H](C4O[C@@](O)(CO)[C@H](C)C[C@@H]4C)C[C@@H]3C)[C@@H]2C)O[C@@H]1C (stereo partly specified)	-78*
O=[N+]([O-])c1cc([As](=O)(O)O)ccc1O	17
CCC(CO)(C(=O)OC1CC2CCC(C1)[N+]2(C)C)c1ccccc1 (stereo unspecified)	6
COc1ccc(C[C@H]2NC[C@H](O)[C@H]2OC(C)=O)cc1	-75*
CC1(C)CC[C@]2(C(=O)O)CC[C@]3(C)[C@H](C(=O)C=C4[C@@]5(C)C=C(C#N)C(=O)C(C)(C)[C@@H]5CC[C@]43C)[C@@H]2C1	-79*
COc1ccc2n[nH]c(CN3C[C@@H]4[C@H](C3)[C@H]3CC[C@@H]4O3)c2c1	27
CN1CCc2cc3c(cc2[C@H]1C1OC(=O)c2c1ccc1c2OCO1)OCO3 (stereo partly specified)	-27
Fc1ccc(C(OCCN2CCN(C/C=C/c3ccccc3)CC2)c2ccc(F)cc2)cc1	-81*!
COc1ccc(NC(=O)c2cc3cccnc3n(Cc3ccccc3F)c2=O)cc1OC	42
Cc1ccc(C)c(NC(=O)c2cc3cccnc3n(Cc3ccccc3F)c2=O)c1	91
COc1ccc(C)cc1NC(=O)c1c(O)c2cccnc2n(Cc2ccccc2)c1=O	45
SMILES	Tg IFNy HTS
O=C(CCCN1CCC2(CC1)C(=O)N(Cc1cccc(F)c1)CN2c1ccccc1)c1ccc(F)cc1	-83*!
OCCN1CC2(CCN(c3nccs3)C2)C1	89
Cc1cnc(N2C[C@H]3CN(Cc4nccs4)C[C@H]3C2)nc1	15
Cc1ccc(NC(=O)c2cc3cccnc3n(Cc3ccc(Cl)cc3)c2=O)cc1	463
Cc1nc(CN2CCC3(C2)CN(Cc2cccnc2)C3)cs1	-7
CN1CCN(S(=O)(=O)c2cccc(F)c2)Cc2cccnc21	9
O=C1N(c2cncnc2)CCC12CCCN(Cc1ccoc1)C2 (stereo unspecified)	i
CO[C@H]1CCN(Cc2ccoc2)[C@H]2CN(Cc3ccncc3)C[C@@H]12	-52
COc1ccccc1CNC(=O)c1cc2cccnc2n(Cc2ccc(F)cc2)c1=O	92
CC[C@H]1C2CC3[C@@H]4N(C)c5ccccc5[C@]45C[C@@H](C2C5O)N3[C@@H]1O (stereo partly specified)	4
C=CCOC1C2CCC1N(Cc1ccccn1)CCO2 (stereo unspecified)	-92*
O=C(NCc1cc(F)cc(F)c1)c1c(O)c2cccnc2n(Cc2ccccc2)c1=O	-103*
CCOP(=S)(OCC)Oc1nc(Cl)c(Cl)cc1Cl	-76*!
CCNC(=O)[C@H]1O[C@@H](n2cnc3c(N)ncnc32)[C@H](O)[C@@H]1O	7
COCc1cncc2c1CCN(Cc1cnn(C)c1)C2	-7
c1cncc(CO[C@@H]2CO[C@]3(CCN(Cc4cccs4)C3)C2)c1	5
CN1CC2(CCCN(CCc3ccccn3)C2)OC1=O (stereo unspecified)	17
Fc1cnc(N2CCN(CC3CC3)c3ncccc3C2)nc1	i
O=C(NCc1ccc(F)cc1)c1cc2cccnc2n(Cc2ccc(Cl)cc2)c1=O	-37
CC(C)NC(=O)C1CC2CN(Cc3ccncc3)CC1O2 (stereo unspecified)	3
COCCN1C[C@H]2CCC[C@@H](CNc3ncccn3)[C@@H]2C1	7
C=CCN1CCN(c2ncc(F)cn2)Cc2ccc(C)nc21	37
COc1ccc(/C=C/C(=O)C2C(=O)N(C)C3(C)CC2c2ccccc2O3)cc1 (stereo unspecified)	-26
c1cnc(N2CCC3(COCCN(Cc4ccoc4)C3)C2)nc1 (stereo unspecified)	4
COc1cccc(CCNC(=O)c2cc3cccnc3n(Cc3ccccc3F)c2=O)c1	41
SMILES	Tg IFNy HTS
Cc1nn(CCNC(C)Cn2ccnc2)c(C)c1Cl (stereo unspecified)	-3
O=C(c1ccccn1)C1CCCN(Cc2ccc(-n3ccnc3)cc2)C1 (stereo unspecified)	0
O=C(NCc1cccc(Cl)c1)c1c(O)c2cccnc2n(Cc2ccccc2)c1=O	-107*
Cc1ccc(CNC(=O)c2cc3cccnc3n(Cc3ccc(F)cc3)c2=O)cc1	-8
CC(C)CC(NC(=O)C(Cc1ccccc1)NC(=O)CNC(=O)[C@H](C)NC(=O)C(N)Cc1ccc(O)cc1)C(=O)N[C@H](CCCN=C(N)N)C(=O)O (stereo partly specified)	12
C=CCN1C(=O)CCC2C1CCN2Cc1ccccn1 (stereo unspecified)	3
O=C1[C@@H]2CN(CC3CC3)C[C@H]2CN1Cc1ccncc1	-7
Cc1nnc2ccc(-c3cccc(C(F)(F)F)c3)nn12	-80*
CC[C@@H]1[C@@H](C)O[C@@](O)([C@@H](C)[C@H](O)[C@H](C)[C@H]2OC(=O)/C=C/C=C/[C@H](C)[C@H]([C@@H](C)[C@@H](O)[C@H](C)[C@@]3(O)C[C@@H](O[C@H]4C[C@H](O)[C@H](O)[C@H](C)O4)[C@H](CC)[C@@H](C)O3)OC(=O)/C=C/C=C/[C@H]2C)C[C@H]1O[C@H]1C[C@H](O)[C@H](O)[C@H](C)O1	-75*
Cc1nc(SCc2c(F)cccc2Cl)nc(OC(=O)N(C)C)c1C	-29
Cn1c(COP(=O)(NCCBr)NCCBr)cnc1[N+](=O)[O-]	-62
CC[C@H]1CN2CCC1C[C@@H]2[C@H](O)c1ccnc2ccc(OC)cc12 (stereo partly specified)	-79*
O=C(O)CN1CCOCC2(CC(CNc3cccnc3)CO2)C1 (stereo unspecified)	-32
CC(C)CCNC(=O)c1cc2cccnc2n(Cc2ccc(F)cc2)c1=O	-25
CCC(=O)N1CCC2(CC1)C(=O)N(Cc1cccnc1)CCN2C	-2
CCCCc1ncc(-c2nccn2C(C)c2ccc(C)nc2)[nH]1 (stereo unspecified)	-19
CN(Cc1ccco1)[C@H]1CN(Cc2ccccn2)[C@@H]2CCCO[C@H]21	10
O=C(NCCCN1CCCC1=O)c1cc2cccnc2n(Cc2ccc(F)cc2)c1=O	-9
Clc1ccc(CSC(Cn2ccnc2)c2ccc(Cl)cc2Cl)cc1 (stereo unspecified)	-84*
N#CC(C#N)=Cc1ccc([N+](=O)[O-])c(O)c1	13
CN(C)C(=O)CN1CCCC2(CCN(c3ccc(C#N)cn3)C2)C1 (stereo unspecified)	-47
O=C(NCCCc1ccccc1)c1cc2cccnc2n(Cc2ccccc2F)c1=O	-27
O=C(NCCc1cnc[nH]1)c1ccccc1C1CCNC1 (stereo unspecified)	2
COc1cc2cc(c1Cl)N(C)C(=O)C[C@H](OC(=O)C(C)C)[C@]1(C)O[C@H]1[C@H](C)[C@@H]1C[C@@](O)(NC(=O)O1)[C@H](OC)/C=C/C=C(/C)C2	-80*
Cc1ccc(NC(=O)c2c(O)c3cccnc3n(Cc3ccccc3)c2=O)cc1	315
